PubChem BioAssay
Calls of active or inactive are those of the source.

molecular target: NADPH oxidase 4 (Homo sapiens) (UniProt Q9NPH5); test: NOX4-dependent H2O2 signal modulators, primary screen, NOX inhibitor project, cell-based, HEK293-NOX4, tetracycline-induced, Amplex Red fluorescence (AID 1160); details: 45 min, higher = more signal, called active from +8 up or from −8 down
Sequence (Q9NPH5 whole entry, looked up): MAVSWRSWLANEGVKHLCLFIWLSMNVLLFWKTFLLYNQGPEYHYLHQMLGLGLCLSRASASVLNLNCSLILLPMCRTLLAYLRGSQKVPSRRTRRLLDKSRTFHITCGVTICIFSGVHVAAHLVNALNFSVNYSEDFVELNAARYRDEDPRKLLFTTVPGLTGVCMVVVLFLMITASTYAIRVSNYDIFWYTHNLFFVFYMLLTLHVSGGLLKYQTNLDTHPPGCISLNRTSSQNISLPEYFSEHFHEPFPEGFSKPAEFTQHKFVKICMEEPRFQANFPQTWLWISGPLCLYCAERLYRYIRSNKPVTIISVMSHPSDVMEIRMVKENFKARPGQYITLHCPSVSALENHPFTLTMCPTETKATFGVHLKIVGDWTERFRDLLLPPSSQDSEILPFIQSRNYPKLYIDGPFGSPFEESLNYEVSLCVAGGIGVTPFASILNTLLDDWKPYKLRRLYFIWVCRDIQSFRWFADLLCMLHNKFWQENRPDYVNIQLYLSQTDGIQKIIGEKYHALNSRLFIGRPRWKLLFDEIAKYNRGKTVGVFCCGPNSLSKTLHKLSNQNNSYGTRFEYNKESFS

z-score, inactive:
CC(C)Cc1ccc(CN2CC[C@@H](NC(=O)Nc3ccccc3)C2)cc1 -0.351, COC(=O)[C@@]1(Cc2ccc(F)cc2)[C@H]2c3cc(C(=O)N4CCCC4)n(CCN4CNCC4=O)c3C[C@H]2CN1C(=O)c1ccccc1 -0.489, COC(=O)[C@@]1(Cc2ccccc2)[C@@H]2C(=CC(=O)[C@H]2CC(=O)C(=O)N(C)C)CN1C(=O)c1ccccc1 0.705, C=CCC(OC(C)=O)[C@@H]1[C@@H](N(Cc2ccc(-c3ccccc3)cc2)C(=O)Cc2ccc(F)cc2)c2cc(OCCCO)ccc2N1C(=O)Cc1ccc(OC)cc1 (stereo not given in full) 0.675, COc1ccc([Si](C)(C)[C@@H]2[C@@H](CCn3cc([C@H](O)c4ccccc4)nn3)O[C@]3(C(=O)N(Cc4ccc(N5CCC5=O)cc4)c4ccccc43)[C@H]2C)cc1 1.08, C=C(C)[C@@H]1CC=C(C(O)C2C=CC3C(=O)N(c4ccccc4)C(=O)C3N2Nc2ccccc2F)CC1 (stereo not given in full) -1.64, Cc1ccc(S[C@]2(C(=O)O)CC(=O)N(Cc3ccccc3Cl)[C@@H]2c2ccc(CO)cc2I)cc1 -2.51, O=C1C2C=CC(C(O)c3ccccc3)N(Nc3ccccc3F)C2C(=O)N1c1ccccc1 (stereo not given) -3.6, [N-]=[N+]=NCc1ccccc1[C@@H]1OC(c2ccc(OCCCO)cc2)=N[C@]1(CCS(=O)(=O)c1ccccc1)C(=O)NCC(O)CO (stereo not given in full) 1.78, COC(=O)c1c(CC[C@@H](CO)NC(=O)N[C@H](Cn2cc(C3(O)CCCCC3)nn2)C(C)C)oc(C(C)=O)c1C(=O)OC -0.839, O=C1C2C=CC(C(O)c3ccc(F)cc3)N(n3cnnc3)C2C(=O)N1Cc1ccccc1 (stereo not given) -1.12, Cc1ccc(S[C@]2(C(=O)NCC(F)(F)F)CC(=O)N(Cc3ccccc3)[C@@H]2c2ccc(CO)cc2I)cc1 -1.33, C=C(/C(=C/C[C@H](OC(C)=O)c1ccccc1OCCO)c1cc(C(=O)OC)ccc1OC)C(C)C 0.264, CC(C)N1C(=O)C[C@@](C(=O)NCCCN(C)C)(c2ccc([N+](=O)[O-])cc2)[C@H]1c1ccc(CO)cc1 0.334, COCCOC(=O)N1C(=O)[C@@]2(c3cc(C#Cc4ccc(OC)cc4)ccc31)[C@H](c1ccccc1OCCO)N1[C@H](c3ccccc3)[C@H](c3ccccc3)OC(=O)[C@H]1[C@@H]2C(=O)N1CCCCCCC1 0.201, O=C1NC(=O)C2C1C=CC(C(O)c1cccc3ccccc13)N2Nc1ccc(Cl)cc1Cl (stereo not given) -6.34, C=CCNC(=O)[C@H]1[C@@H]2C(=O)O[C@@H](c3ccccc3)[C@@H](c3ccccc3)N2[C@@H](c2ccc(O)cc2)[C@]12C(=O)Nc1ccc(C#CC3(O)CCCCCC3)cc12 0.772, CCCC[C@@H]1C[C@H]1[C@@H](NC(=O)c1ccccc1)c1ccc(C(F)(F)F)cc1 -0.742, NC(=O)N1C(=O)C2C(C1=O)C1C=C(CCCO)C2C(c2cccs2)N1Cc1cccc(OC(F)(F)F)c1 (stereo not given) 0.0752, CCCC[C@@H]1C[C@H]1[C@@H](NC(=O)c1cccs1)c1ccc(C(F)(F)F)cc1 -2.08, C=C(/C(=C/C[C@@H](OC(C)=O)c1cccc(OCCO)c1)c1cc(C(=O)OC)ccc1OC)C(C)C -1.07, CC(C)(C)OC(=O)CC[C@]1(C(=O)NCC(O)CO)N=C(c2ccc(OCCCO)cc2)O[C@H]1c1ccccc1 (stereo not given in full) 0.678, CC(C)(C)N1CC=CC23O[C@@H]4C=CCCOC(=O)C4[C@H]2C(=O)N(CCO)[C@@H]3C1=O (stereo not given in full) 0.696, COc1ccccc1CN1C(=O)c2ccccc2[C@](Cc2ccccc2I)(C(=O)NCC(F)(F)F)[C@@H]1c1ccc(CO)cc1 -1.73, CCOC(=O)C[C@H]1[C@H](OC(=O)c2ccccc2-c2ccccc2)[C@@H](NC(=O)C2CCCCC2)c2cc(OCCCO)ccc2N1C(=O)Cc1ccc(OC)cc1 0.979, COC(=O)CCCCCCC(=O)Nc1ccc(NC(=O)CCCC[P+](c2ccccc2)(c2ccccc2)c2ccccc2)cc1 0.429, CN1C(=O)C2C=CC(C(O)COCc3ccccc3)N(N(c3ccccc3)c3ccccc3)C2C1=O (stereo not given) -4.42, O=C1O[C@H](c2ccccc2)[C@H](c2ccccc2)N2[C@H]1[C@@H](C(=O)O)[C@]1(C(=O)Nc3ccc(C#CC4=CCCCC4)cc31)[C@H]2c1ccc(O)cc1 -3.15, CCOc1cc(C(O)C2C=CC3C(=O)N(c4ccccc4)C(=O)C3N2Nc2ccc(C#N)cc2)ccc1O (stereo not given) -5.02, Cc1cc(C)cc(N2C(=O)CSC2c2cccc([N+](=O)[O-])c2)c1 (stereo not given) -0.364, COCCOC(=O)N1C(=O)[C@@]2(c3cc(C#CC4(O)CCCCCC4)ccc31)[C@H](c1ccc(O)cc1)N1[C@H](c3ccccc3)[C@H](c3ccccc3)OC(=O)[C@H]1[C@@H]2C(=O)NC[C@H](O)c1ccccc1 0.895, C=CCN1C(=O)[C@@]2(CCS(=O)(=O)c3ccccc3)N=C(c3ccc(OCCCO)cc3)O[C@H]2c2ccccc21 1.35, CCOC(=O)C[C@H]1[C@H](OC(=O)c2cc3ccccc3oc2=O)[C@@H](NC(=O)c2ccc(-c3ccccc3)cc2)c2cc(OCCCO)ccc2N1C(=O)c1ccccc1 0.178, CCCCO[C@H]1C[C@H]2C(I)=C[C@@H]1C(=O)[C@]21CO1 0.609, [N-]=[N+]=NCc1ccccc1[C@H]1OC(c2ccc(OCCCO)cc2)=N[C@@]1(CCS(=O)(=O)c1ccccc1)C(=O)N1CCCCC1 1.56
